A selection: hits, their analogues and other compounds. The true share with any hit is near 3.7%.
Anthrax LF prot: Bacillus anthracis LF protease inhibitors, primary screen, biochemical, multiplex microsphere, MLPCN library. AID 588501, 2011. inhibition, % at 10 µM. Lethal factor (Bacillus anthracis), P15917. multiplex microsphere protease cleavage assay. hit rate 0.12% among 360,000; further: plate controls were buffer without enzyme for full effect and enzyme alone for no effect
Target sequence (P15917 whole entry, looked up): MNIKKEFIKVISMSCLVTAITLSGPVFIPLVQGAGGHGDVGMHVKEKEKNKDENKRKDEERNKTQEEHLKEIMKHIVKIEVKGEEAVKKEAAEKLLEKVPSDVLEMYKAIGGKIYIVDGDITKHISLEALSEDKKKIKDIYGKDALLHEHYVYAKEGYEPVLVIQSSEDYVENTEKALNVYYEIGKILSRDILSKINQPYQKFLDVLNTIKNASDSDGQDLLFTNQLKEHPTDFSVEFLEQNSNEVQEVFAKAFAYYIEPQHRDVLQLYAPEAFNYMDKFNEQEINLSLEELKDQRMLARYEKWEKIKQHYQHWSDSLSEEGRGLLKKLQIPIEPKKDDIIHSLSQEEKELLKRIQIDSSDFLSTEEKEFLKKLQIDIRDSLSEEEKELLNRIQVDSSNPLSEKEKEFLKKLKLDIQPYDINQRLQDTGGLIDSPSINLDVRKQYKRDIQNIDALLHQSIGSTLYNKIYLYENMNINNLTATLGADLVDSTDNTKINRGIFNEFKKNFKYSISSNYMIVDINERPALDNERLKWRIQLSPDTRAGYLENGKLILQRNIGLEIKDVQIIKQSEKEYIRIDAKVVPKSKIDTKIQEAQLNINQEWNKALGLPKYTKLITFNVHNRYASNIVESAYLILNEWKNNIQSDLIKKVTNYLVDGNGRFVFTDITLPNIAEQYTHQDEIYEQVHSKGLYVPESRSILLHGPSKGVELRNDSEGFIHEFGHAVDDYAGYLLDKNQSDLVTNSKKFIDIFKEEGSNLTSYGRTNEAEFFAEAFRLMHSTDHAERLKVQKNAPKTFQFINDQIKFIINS
BoNT-F LC inh: BoNT/F light chain protease inhibitors, primary screen, biochemical, flow cytometry, MLPCN library | AID 588497, 2011 | hit rate 0.22% among 360,000 | Multiplex microsphere protease cleavage assay | inhibition, % at 10 µM; in the data active means inhibition above about 35%, passing the limit was not always enough; inconclusive means no clear call, values can overlap the other calls; further: plate controls were buffer without enzyme for full effect and enzyme alone for no effect
Bead autofluor: counter-screen for toxin protease inhibitors: compound fluorescence. compound autofluorescence counterscreen, microsphere flow cytometry; hits give high values. fluorescence intensity (no concentration beside the values). hit rate 3.1% among 360,000. AID 624483; in the data active means fluorescence intensity above about 16000; inconclusive means no clear call, values can overlap the other calls
BoNT A protease: BoNT/A light chain protease inhibitors, primary screen, biochemical, flow cytometry, MLPCN library. Botulinum neurotoxin type A light chain protease (Clostridium botulinum A str. ATCC 3502). multiplex microsphere protease substrate cleavage. inhibition, % at 10 µM. hit rate 0.17% among 360,000. AID 588499, 2011; further: plate controls were buffer without enzyme for full effect and enzyme alone for no effect
BH1578 lux ind: inducers of Vibrio cholerae quorum light production without autoinducers, primary screen, BH1578 luxS cqsA deficient, single point. V. cholerae BH1578 lux reporter, luminescence, 6 h. activation, % at 18.7 µM. hit rate 0.16% among 350,000. AID 588436, 2011; in the data active means activation mostly above about 9.7%, no sharp cut-off; inconclusive means no clear call, values can overlap the other calls; inactive means mostly below about 3.7%
BJeLR lethal: MLPCN primary cell-based screen for lethality selective to Ras in HRASV12 cells. BJeLR (HRASV12) viability, CellTiter-Glo ATP luminescence, 48 h. inhibition, % (test concentration not listed). hit rate 0.17% among 300,000; in the data active means inhibition above about 50%; inconclusive means no clear call, values can overlap the other calls
Active calls of the source: *; i = inactive; ? = inconclusive; / = no result shown. Unless noted, no stated cut-off is given here; in the data, active means inhibition above about 30%; inconclusive means no clear call, values can overlap the other calls; inactive means below that.

SMILES	Anthrax LF prot	BoNT-F LC inh	Bead autofluor	BoNT A protease	BH1578 lux ind	BJeLR lethal
CS(=O)(=O)NCCCNc1ccc(Cl)cc1[N+](=O)[O-]	1.3	1.0	22714*	1.1	-2.9	-7.8
CC1(C(=O)NS(=O)(=O)c2ccc(C#N)cc2)CCN1C(=O)Cc1ccc(-c2ccccc2)cc1 (stereo not given)	6.0	-5.9	3865	-0.3	0.0	/
CC(=O)Nc1ccc(NC(=O)c2cc(C)nn2-c2ccccc2)cc1	-0.5	-2.9	22454*	?	i	1.8
CN(C)c1ccc(N/C=C/C(=O)c2ccc(F)cc2)cc1	-1.9	6.7	20250*	?	-1.0	5.2
Cc1ccc(-c2cn3cccnc3n2)cc1	-4.5	-9.9	4386	-1.0	-2.9	0.3
COC(=O)c1ccccc1NC(=O)NCC1CCCO1 (stereo not given)	-2.1	-0.8	22874*	0.5	-2.0	-0.2
COc1cccc2sc(N(CCCN(C)C)C(=O)c3ccc(S(=O)(=O)N4CCc5ccccc5C4)cc3)nc12	-4.2	-4.6	5123	-3.4	-1.1	1.1
Cn1c(=O)c2cc(NC(=O)CCc3ccccc3)ccc2n1-c1ccccc1F	5.0	1.5	3740	-0.1	i	/
CCN(CC)C(=O)C1CCCN(Cc2ccc(F)c(F)c2)C1 (stereo not given)	-1.7	0.0	11009	2.3	2.9	5.8
Nc1ccn([C@@H]2O[C@H](CNS(=O)(=O)c3cc4ccccc4s3)[C@@H](O)[C@H]2O)c(=O)n1	-5.7	2.8	3750	-0.3	-0.4	/
COC(=O)c1ccc(NC(=O)CSc2nnc(-c3ccncc3)n2N)cc1	-0.6	4.1	20637*	?	i	-0.9
COc1ccc(OCCCC(=O)OCC(=O)Nc2ncc(Cl)cc2Cl)cc1	-4.0	-12.3	5150	-2.5	-0.4	/
Cc1ccc(-n2c(-c3ccncc3)nnc2-c2ccco2)cc1	1.0	0.6	3557	0.9	-0.2	-16.3
Cc1ccc(N=Cc2nc(/C=C/c3cccc([N+](=O)[O-])c3)oc2O)cc1	8.6	5.4	22530*	?	i	15.6
COc1ccccc1CNC(=O)COc1cc(O)c2c(c1)OC(C)(C)CC2=O	-12.7	-13.4	4088	-0.3	-0.1	/
Cc1ccc(NC(=O)COc2ccc(/C=N/NC(=O)CSCc3ccccc3)cc2)cc1	0.2	-1.2	22872*	-0.5	i	-2.8
O=C(NC1CCCCC1)C1CCCN(c2nnnn2-c2ccccc2)C1 (stereo not given)	-3.0	-5.5	17148*	?	2.2	-6.5
CC1(C)N=C(N)N=C(N)N1c1ccc(CCCCc2ccccc2)cc1	-9.4	-12.2	3619	-0.6	0.7	/
C#CCOC(=O)c1ccccc1C(=O)N(CC)CC	0.4	-6.8	17452*	?	-0.2	12.6
CCC(CC)NC(=O)C1CCN(S(=O)(=O)c2cccs2)CC1	-3.6	-0.5	23956*	-0.6	i	3.3
CCN(CC)C(=O)C1=C(C)N(Cc2ccc(OC)cc2)C(=O)C(CC(=O)NCCN2CCOCC2)C1 (stereo not given)	1.8	-2.7	3579	0.0	-1.1	/
CCOC(=O)c1cccnc1SC(CC)C(=O)NCc1ccco1 (stereo not given)	-0.1	-2.0	24254*	-1.3	-0.2	-10.9
Cc1ccc(C)c(CSc2nnc([C@@H](N)C(C)C)o2)c1	1.8	-3.9	16262*	-0.2	i	2.5
CCn1c(Cc2ccccc2)nnc1SCC(=O)Nc1cc(C)on1	-4.1	2.9	21460*	3.4	-2.6	-5.4
COC(=O)c1sc2ccccc2c1N	-8.0	-5.2	5435	0.0	-0.1	-8.1
SMILES	Anthrax LF prot	BoNT-F LC inh	Bead autofluor	BoNT A protease	BH1578 lux ind	BJeLR lethal
CCOc1ccc(NC(=O)CNC(=O)c2nn(-c3ccc(OC)c(OC)c3)c(=O)c3ccccc23)cc1	2.9	-0.3	3487	0.5	i	-2.5
COC(=O)c1cc(OC)c(OC)cc1NC(=S)N1CCCCC1	2.0	7.7	20422*	5.3	-0.2	/
CN(CC(=O)Nc1cc(S(=O)(=O)N2CCCC2)ccc1Cl)Cc1nc2ccccc2c(=O)[nH]1	-5.7	-14.4	3971	-1.0	i	/
Nc1nncn1C(=O)c1cc(Br)ccc1Cl	9.1	-3.0	9504	0.8	-0.3	-11.5
CCCCCCCCCCCC1N=C(N)NC(CCCO)=C1C(=O)OC (stereo not given)	-0.2	-41.2	2905	0.0	i	/
N/C(=N\OC(=O)c1ccccc1)C(Cc1ccccc1)C(=O)NOC(=O)c1ccccc1 (stereo not given)	-2.5	-6.7	2904	-0.4	i	/
CCOC(=O)C1=CCN(S(=O)(=O)c2ccccc2Cl)C1c1cccc(F)c1 (stereo not given)	9.5	-3.3	5601	0.6	/	/
Oc1c(Cl)cc(Cl)cc1CNc1ccc(Br)cn1	-7.4	-29.6	3770	-1.1	i	-3.1
Nc1nnnn1/N=C/C=C/c1ccccc1	4.1	-0.9	4198	0.6	i	3.8
O=C(O)c1ccc(N=Cc2c(O)ccc3ccccc23)cc1	7.0	-9.7	3839	-1.0	0.4	-7.7
COc1ccccc1NC(=O)CC1C(=O)NCCN1C(=O)Nc1ccccc1 (stereo not given)	2.8	4.7	21334*	2.7	i	-9.3
O=C(O)c1cccc(N2C(=O)c3cccnc3C2=O)c1	-4.0	-3.7	23303*	?	-3.5	-1.9
Cc1ccc(C(=O)NC2CCCc3ccccc32)o1 (stereo not given)	-4.9	-0.4	22743*	-1.2	2.2	0.0
Cn1c(SCc2cccc(F)c2)nnc1-c1ccccn1	-2.0	1.3	16789*	-0.5	i	-4.5
CCCn1nc(CC(=O)O)c2ccccc2c1=O	0.2	5.3	2754	0.1	i	-1.5
CCOC(=O)C(=Cc1ccc(-c2ccsc2C(=O)OC)o1)C(=O)OCC	0.1	1.3	22339*	0.6	-11.1	5.8
Cc1cc(/C=C2/C(=O)N(C)C(=S)N2C)ccc1N1CCCC1	21.9	30.5	15497	36.0*	i	0.1
C[C@@H]1CN([C@H](C)CO)C(=O)c2cc(Br)cnc2O[C@@H]1CN(C)Cc1ccc(F)cc1	-5.3	3.8	3130	-0.1	2.1	/
O=C(CCCCCCC(=O)Nc1ccccc1)NO	-1.2	-2.9	4018	0.0	1.5	72.4*
CC(N)c1csc(Nc2nncc3ccccc23)n1 (stereo not given)	-5.8	-5.8	4118	0.1	-4.0	/
CCCC(=O)Nc1ccccc1NC(=O)C1CCCCC1	2.1	1.6	23241*	1.1	i	-7.1
Cc1cc(N2CCCC2)c(F)cc1/C=C\[N+](=O)[O-]	34.9*	22.5	9071	61.5*	1.6	-2.4
